This is a sample that favours compounds with a hit; in the whole collection about 1.1% have one here.
Integrin act MD: activators of alpha7 integrin expression for muscular dystrophy; alpha7betagal myoblasts, beta-gal FDG fluorescence, 48 h; Potency, µM (doses to about 38.3 µM), inactives show at the highest dose activation, usual class: activators; 350,000 compounds, 0.064% hits; AID 624291;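 note: potency is the fitted concentration of half-maximal effect; 100% = response of the positive control SU9516; nearly all actives have a fitted effect of over 60% in size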
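Alpha7betagal+/- myoblasts (passage 13) were plated 16-24 hr, then exposed to compounds (1:260 dilution of DMSO stock) for 48 hours at 37C. After MPER lysis, β-galactosidase reporter activity was read as FDG fluorescence (ex 480/em 540) after 30 minutes.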
RXFP1 antagonist: blocks the human relaxin receptor RXFP1; Q9HBX9; AID 1259400; HEK293-RXFP1, relaxin-stimulated cAMP HTRF, 30 min; stronger effect = lower value; activity change, negative = inhibition, % at 57.5 µM; 350,000 compounds, 0.59% hits;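 active = activity change of -60% or lower, but not beyond a set lower limit; inconclusive = change between -60% and -40%, or beyond the set limit; inactive = change above -40%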; note: % is set by controls: 0 for no effect and ±100 for the full control effect
Target sequence (Q9HBX9 whole entry, looked up): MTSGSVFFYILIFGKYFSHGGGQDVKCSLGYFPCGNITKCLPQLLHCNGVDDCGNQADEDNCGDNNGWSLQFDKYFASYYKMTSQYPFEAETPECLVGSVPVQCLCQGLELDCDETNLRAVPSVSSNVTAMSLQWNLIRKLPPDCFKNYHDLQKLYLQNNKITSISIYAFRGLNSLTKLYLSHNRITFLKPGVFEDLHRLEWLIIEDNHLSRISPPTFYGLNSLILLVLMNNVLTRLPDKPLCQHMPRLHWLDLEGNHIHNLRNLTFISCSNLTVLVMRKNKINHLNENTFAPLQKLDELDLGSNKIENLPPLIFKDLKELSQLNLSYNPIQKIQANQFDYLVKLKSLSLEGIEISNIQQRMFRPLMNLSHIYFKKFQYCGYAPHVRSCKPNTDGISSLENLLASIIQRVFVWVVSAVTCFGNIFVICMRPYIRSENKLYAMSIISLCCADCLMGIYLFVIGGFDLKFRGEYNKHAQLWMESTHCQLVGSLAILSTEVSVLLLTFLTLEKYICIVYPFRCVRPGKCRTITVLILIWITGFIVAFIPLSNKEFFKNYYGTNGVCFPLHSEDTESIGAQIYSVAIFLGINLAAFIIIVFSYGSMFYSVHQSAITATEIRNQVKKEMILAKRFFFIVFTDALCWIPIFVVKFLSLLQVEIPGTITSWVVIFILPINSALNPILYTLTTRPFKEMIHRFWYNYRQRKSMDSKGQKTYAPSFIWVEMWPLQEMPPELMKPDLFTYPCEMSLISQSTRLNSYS
ASM inhibitor: human S-ASM enzyme inhibition; P17405; placental ASM, HMU-PC fluorogenic substrate, 60 min; Potency, µM (top dose mostly 57.5 µM), for the others: at the top dose activity change, negative = inhibition, most hits filed as inhibitors; 340,000 compounds, 0.006% hits; AID 504937; note: potency is the fitted concentration of half-maximal effect
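Fluorogenic HMU-PC substrate (9 uM final) is turned over by placental ASM in 60 min at 37 C after a 10 min compound preincubation. Reaction ended by alkaline stop (pH 10), with fluorescence read at 386/447 nm.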
gsp ag: activates gsp, the McCune-Albright syndrome mutation; gsp mutant cells, cAMP HTRF, 30 min; Potency, µM (doses to about 76.9 µM), without a hit: at the highest dose activation (cAMP increase), actives largely listed as activators; 340,000 compounds, 0.13% hits; AID 624287; active = well fitted activation curve with a large enough effect; inconclusive = small, poorly fitted or top-dose-only effect, or another doubt; inactive = no such curve, though single readings can be large or run the other way; cell line not stated here;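 note: phosphodiesterase inhibitor Ro 20-1724 added with compounds to block cAMP breakdown; potency is the fitted concentration of half-maximal effect; nearly all actives have a fitted effect of over 60% in size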
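Cells stably selected in G418 were plated at 2000/well, grown 16-24 hr, then given compounds in DMSO with the PDE inhibitor […] (300 uM solution added) for 30 min at 37C; cAMP was read by HTRF.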
gsp antagonist: antagonizes gsp, the McCune-Albright syndrome mutation; Potency, µM (highest dose often 76.9 µM), inactives show at the top dose activity change, negative = inhibition, hits mostly inhibitors; AID 624288; gsp-mutant cells, cAMP HTRF, 30 min; 340,000 compounds, 0.4% hits; calls by dose curve; cell line not stated here;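 note: intracellular cAMP measured with PDE inhibitor Ro 20-1724 present during compound exposure; potency is the fitted concentration of half-maximal effect; % is set by controls: 0 for no effect and ±100 for the full control effect; nearly all actives have a fitted effect of over 65% in size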
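G418-selected cells were plated in DMEM/10% FBS for 16-24 h at 37C, then treated with compounds plus the PDE inhibitor […] (300 uM solution added) for 30 min at 37C. Intracellular cAMP was measured by HTRF after 30 min lysis at room temperature.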
RXFP1 ag: activates the human relaxin receptor RXFP1; Q9HBX9; Potency, µM (highest dose often 57.5 µM), for the others: top-dose activation, most hits filed as activators; 370,000 compounds, 0.3% hits; HEK293T-RXFP1 cAMP TR-FRET, 30 min; response scale: percent of porcine relaxin response, buffer zero; note: potency is the fitted concentration of half-maximal effect; % is set by controls: 0 for no effect and ±100 for the full control effect; nearly all actives have a fitted effect of over 60% in size
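Agonist response is measured as cAMP accumulation in an RXFP1-transfected HEK293T line under PDE4 inhibition. Values are scaled between buffer-only and 29 nM porcine relaxin, and EC50s come from standard Hill equation fits.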
An asterisk follows results filed as active; u = inconclusive; x = no result shown; ! = not active in a repeat; [ ] = dose if it differs, or a comment. Unless noted, calls come from the whole dose curve; as a rule, active = well fitted curve in the direction sought with a large enough effect; inconclusive = small, poorly fitted or top-dose-only effect, or another doubt; inactive = no such curve, though single readings can be large; an effect the other way counts as inactive or inconclusive.

SMILES | Integrin act MD | RXFP1 antagonist | ASM inhibitor | gsp ag | gsp antagonist | RXFP1 ag
CO[C@@]1(NC(=O)CSC(F)F)C(=O)N2C(C(=O)O)=C(CSc3nnnn3CCO)CO[C@@H]21 | x | 16.3 | x | x | x | x
COc1cc2[nH]c(=S)nc(NCCc3ccc(C)cc3)c2cc1OC | -21.5% | -14.0 | -26.2% | 16.0% | -0.7% | u
Cc1ccc(Cn2c(=O)c3cccnc3n(Cc3ccc(F)cc3)c2=O)cc1 | x | x | x | x | x | 0.3%
CCCCCCCC/C=C/C(=O)O | x | -22.1 | x | x | x | x
CN(C)c1ccc(NC(=O)CSc2nc(N)c(C(=O)Nc3ccc(N(C)C)cc3)s2)cc1 | -14.3% | -1.1 | -8.6% | 1.6% | u | 1.3%
O=C(Nc1ccccc1C(=O)Nc1ccccc1C(=O)O)c1ccccc1 | 39.2% | -5.7 | 9.8% | 9.5%[15.4 µM] | u | 5.3%
Cc1ccc(C(=O)c2c(C)oc3c2C(=O)C(=O)c2ccccc2-3)cc1 | -61.2% | -36.4 | -18.9% | 7.8% | -5.3%[15.4 µM] | 2.0%
O=S(=O)(/C(=C\c1ccc(C(F)(F)F)cc1)c1nc2ccccc2[nH]1)c1ccccc1 | -71.1% | -76.9* | -1.0% | 26.6% | 16.7% | x
O=[N+]([O-])c1ccc(-c2nc3ccc([N+](=O)[O-])cc3[nH]2)cc1 | 7.3% | 2.1 | -7.8% | u | u | 15.0%
CCOC(=O)c1ccc(N2C(=O)c3n[nH]c(-c4ccco4)c3C2c2cccc([N+](=O)[O-])c2)cc1 (centres undefined) | -63.8% | x | 28.2µM* | u | -15.9% | -0.3%
O=C(N/N=C/c1sc(N2CCOCC2)nc1-c1ccccc1)c1ccccc1O | -21.0% | u | 13.0% | 9.1% | 39.8µM* | -0.4%
COc1cccc(CNC(=O)CSc2ncc(S(=O)(=O)c3ccc(Br)cc3)c(=O)[nH]2)c1 | x | x | x | x | x | 3.0%
COc1ccc(NS(=O)(=O)c2ccc3[nH]c4c(c3c2)CCCCC4)cc1 | x | u | x | x | x | -2.9%
CN1CCCC(CC2Oc3ccccc3Sc3ccccc32)C1 (centres undefined) | -27.8% | -81.4* | 0.8% | -14.0%[15.4 µM] | 22.7% | -1.5%
O=C(COc1ccc(Cl)cc1)Nc1ncc([N+](=O)[O-])s1 | 0.2% | -32.5 | -2.0% | 2.6%[15.4 µM] | 35.5µM* | 0.1%
COc1ccc(-c2cc3nc4n(c(=O)c3s2)CCCCC4)cc1 | 9.3% | -6.0 | -0.5% | u | -10.7% | 5.8%
COc1ccc(CCNc2nc(-c3ccc(O)cc3)cs2)cc1OC | u | -9.9 | -0.3% | 7.2% | 35.5µM* | 3.3%
Cc1cccc(CNC(=O)C2CCN(c3nc4ccc(Cl)cc4[nH]3)CC2)c1 | x | -72.1* | x | x | x | 4.8%
COc1cc(CNCc2ccccc2)c(Br)cc1OC1CCCC1 | -49.0% | -60.9* | 0.3% | 7.2%[15.4 µM] | 0.7% | -2.1%
O=[N+]([O-])c1ccc(S(=O)(=O)Nc2ccc(-c3ccc(N4CCCC4)nn3)cc2)cc1 | 19.4% | -24.3 | -0.3% | 4.3% | 20µM* | -0.6%
Cn1c(N)c(C(=O)CSc2nc(N)cc(=O)[nH]2)c(=O)n(C)c1=O | 2.7% | -11.0 | 3.7% | 17.4% | 5.5% | 15.1%
Cc1ccc(CN2CC(C(=O)N3CCN(S(=O)(=O)c4cccc(F)c4)CC3)CC2=O)cc1 (centres undefined) | 7.8% | -16.7 | 2.1% | -7.1%[15.4 µM] | 0.8% | -1.1%
COc1ccc(N2CCN(C(=O)C3CCN(C(=O)c4cccc(Cl)c4)CC3)CC2)cc1 | 15.1% | -19.0 | -1.2% | 19.4% | -2.9% | 0.1%
COc1cc(NC(=S)NCCO)c(OC)cc1Cl | 2.4% | -6.4 | 4.8% | -11.3%[15.4 µM] | 1.8% | -0.3%
N#Cc1ccc(-c2nc3ccc(Br)cn3c2Cc2ccccc2)cc1 | 0.9% | -1.3 | x | 31.6µM* | x | x
SMILES | Integrin act MD | RXFP1 antagonist | ASM inhibitor | gsp ag | gsp antagonist | RXFP1 ag
N#Cc1c(-c2ccccc2)nc(SCC(=O)Nc2ccccc2F)[nH]c1=O | 3.7% | 31.1 | 6.1% | u | 13.2% | 19.8%
O=C(NC1CCCCCCC1)c1cc(COc2ccc3ncccc3c2)on1 | -37.2% | -20.9 | -9.7% | 3.4%[15.4 µM] | 39.8µM* | 4.0%
Fc1ccccc1-c1n[nH]c(=S)n1/N=C/c1c[nH]c2ccccc12 | 2.9% | -109.2* | -10.8% | -8.2%[15.4 µM] | -8.5% | 0.5%
O=c1c2ccccc2cnn1Cc1n[nH]c(=S)n1-c1cc(Cl)cc(Cl)c1 | 8.0% | u | 1.7% | u | 1.1% | 15.5%
Oc1ccc(/C=N/N(Cc2ccccc2)c2ccccc2)c(O)c1O | -1.3% | -92.4* | -5.0% | 3.1%[15.4 µM] | 7.8% | -0.6%
O=C(N/N=C/C(Br)=C/c1ccccc1)c1cc(-c2ccco2)[nH]n1 | -43.6% | -80.6* | -3.7% | 16.6%[15.4 µM] | -59.1% | -0.3%
CO/N=C/c1ccc(Sc2ccccc2)c([N+](=O)[O-])c1 | 16.8% | -11.5 | -0.9% | 17.7% | -2.3% | 0.3%
CC1CCCC(NC(=O)COC(=O)/C=C/c2ccc(S(=O)(=O)N3CCOCC3)cc2)C1C (centres undefined) | -9.5% | -7.6 | -1.9% | 8.4%[15.4 µM] | 0.3% | -2.8%
CN(C)S(=O)(=O)c1ccc2nc(NC(=O)c3cccnc3)sc2c1 | -23.7% | -2.9 | 19.7% | 43.7% | -7.8% | 6.5%
O=C(CSCC(=O)Nc1nc(-c2ccc3c(c2)OCO3)cs1)Nc1nccs1 | 21.3% | 4.1 | -12.8% | 5.9% | 31.6µM* | 1.5%
O=C(NC(=S)NNC(=O)c1ccccc1O)c1ccco1 | 0.2% | -16.7 | 4.3% | -2.1%[15.4 µM] | 2.5% | 1.6%
Cc1ccc(NC(=O)C2=C(c3ccccc3)S(=O)(=O)CCS2(=O)=O)cc1 | -75.0% | u | -0.9% | -28.1%[15.4 µM] | 28.2µM* | -4.6%
CC(OC(=O)CN(C)S(=O)(=O)c1ccc(Cl)cc1)C(=O)Nc1cccc(Cl)c1 (centres undefined) | -2.0% | -13.3 | -7.6% | 7.8% | 39.8µM* | 0.9%
CS(=O)(=O)N(Cc1ccccc1)c1ccc(C(=O)Nc2ccc(Cl)cc2)cc1 | x | -20.8 | x | x | x | 9.7%
Cc1ccc(-n2nc3c(N4CCC(C(=O)N5CCCCC5)CC4)nnc(C)c3c2C)cc1 | x | -8.8 | x | x | x | 6.5%
Cc1ccc(C2=NC(C)(C)N=C2SCC(=O)Nc2ccc(Cl)cc2)cc1 | 8.6% | -64.2* | -10.5% | -26.9% | -16.1% | -0.1%
CCCCCCOc1ccc(C2C(=O)N(C3CCCCC3)CC(=O)N2CCC)cc1 (centres undefined) | x | -68.9* | x | x | x | 0.0%
C=CCN(C(=O)C1CC(=O)N(C2CCCC2)C1)c1nc(-c2ccc(S(C)(=O)=O)cc2)cs1 (centres undefined) | 0.0% | -26.9 | -2.8% | 4.6% | 39.8µM* | 1.1%
COc1ccc(NC(=O)/C(Cl)=C(/Cl)S(=O)Cc2ccccc2Cl)cn1 (centres undefined) | -69.5% | -117.5* | -0.6% | -5.3%[15.4 µM] | 8.1% | 0.1%
O=C(NCc1ccco1)/C(=C/c1ccc(C(F)(F)F)cc1)c1nc2ccccc2[nH]1 | -25.5% | -7.9 | 24.3% | 19.9% | -1.0% | 2.6%

Compound activity as filed in PubChem BioAssay.
